Only some compounds are listed: those with a hit (about 10% of all), similar ones and a draw of the others.
BAZ2B block: blocks human BAZ2B | Q9UIF8 | AlphaScreen BAZ2B-H3K14Ac peptide displacement | Potency, µM (doses to about 114 µM), for inactives: at the top dose activity change, negative = inhibition, usual class: inhibitors | 360,000 compounds, 4.4% hits; also: potency is read from the fitted curve at half-maximal effect; % is scaled to controls: 0 for no effect and ±100 for the full control effect; nearly all actives have a fitted effect of over 60% in size
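Multi-concentration screen (max 110 uM) measuring displacement of acetylated histone H3 peptide from BAZ2B by AlphaScreen, using 50 nM protein, 50 nM peptide and 10 ug/mL streptavidin donor plus Ni-chelate acceptor beads.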
Six1-Eya2 inh: blocks human Six1 binding to Eya2; Q15475+O00167; AlphaScreen GST-Six1/His-Eya2 binding, biochemical; stronger effect = lower value; activity change, % (no concentration beside the values); 360,000 compounds, 0.56% hits; AID 651725; in the data active = activity change below about -65%; inconclusive = mostly about -30% to -63%; also: % is scaled to controls: 0 for no effect and ±100 for the full control effect
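AlphaScreen with GST-Six1 and His-Eya2 (5X mix: 250 nM and 500 nM), glutathione donor and nickel acceptor beads; buffer 50 mM Tris pH 8.0, 300 mM NaCl, 1 mM TCEP; 1 h at 37 C in the dark.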
JMJD2A Tudor inh: blocks the human JMJD2A Tudor domain; Potency, µM (titrated, usually from 114 µM), without a hit: at the top dose activity change, negative = inhibition, actives largely listed as inhibitors; AlphaScreen JMJD2A-Tudor / H3K4me3 peptide binding; 390,000 compounds, 4.4% hits; O75164; also: potency is read from the fitted curve at half-maximal effect; % is scaled to controls: 0 for no effect and ±100 for the full control effect; nearly all actives have a fitted effect of over 50% in size
CtBP-E1A blk: inhibitors of CtBP/E1A interaction | activity change, % (concentration not given with the values) | AlphaScreen GST-E1A/His-CtBP binding, 1536-well; stronger effect = lower value | AID 651724 | 340,000 compounds, 0.49% hits; in the data active = activity change below about -65%; inconclusive = mostly about -30% to -63%; also: % is scaled to controls: 0 for no effect and ±100 for the full control effect
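AlphaScreen with 125 nM GST-E1A and 125 nM His-CtBP (5X stocks) in Tris pH 8.0, 300 mM NaCl, BSA, Tween 20, TCEP. Compounds preincubated 2 h at 37 deg C, then glutathione donor/nickel acceptor beads added for 1 h at 37 deg C in dark.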
HP1b chromo inh: inhibitors of HP1-beta chromodomain binding to methylated histone tails; P83916; AID 540317; 390,000 compounds, 0.56% hits; Potency, µM (doses to about 114 µM), without a hit: at the top dose activity change, negative = inhibition, usual class: inhibitors; AlphaScreen HP1-beta / biotin-H3K9me3 peptide binding; also: potency is read from the fitted curve at half-maximal effect; nearly all actives have a fitted effect of over 70% in size
Target sequence (P83916 whole entry, looked up): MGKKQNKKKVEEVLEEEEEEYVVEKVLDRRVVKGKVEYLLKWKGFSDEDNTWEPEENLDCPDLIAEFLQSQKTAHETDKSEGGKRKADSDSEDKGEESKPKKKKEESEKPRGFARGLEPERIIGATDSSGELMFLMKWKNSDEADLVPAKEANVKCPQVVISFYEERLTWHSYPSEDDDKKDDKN
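HP1-beta protein (50 nM final) preincubated 30 min at room temperature with biotinylated H3(1-18)K9me3 peptide (50 nM) in PBS pH 7.4, 0.01% Tween-20, then compound added for 30 min. AlphaScreen streptavidin donor/nickel chelate acceptor beads (10 ug/mL final), 30 min dark, luminescence read.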
G9a inh: G9a (human) methyltransferase inhibition | Q96KQ7 | G9a H3K9 monomethylation, AlphaScreen, 2 h | Potency, µM (top dose mostly 102 µM), inactives show top-dose activity, negative = inhibition, most hits filed as inhibitors | 350,000 compounds, 8.8% hits; also: potency is read from the fitted curve at half-maximal effect; % is scaled to controls: 0 for no effect and ±100 for the full control effect; nearly all actives have a fitted effect of over 75% in size
Target sequence (Q96KQ7 913-1193 limits assumed): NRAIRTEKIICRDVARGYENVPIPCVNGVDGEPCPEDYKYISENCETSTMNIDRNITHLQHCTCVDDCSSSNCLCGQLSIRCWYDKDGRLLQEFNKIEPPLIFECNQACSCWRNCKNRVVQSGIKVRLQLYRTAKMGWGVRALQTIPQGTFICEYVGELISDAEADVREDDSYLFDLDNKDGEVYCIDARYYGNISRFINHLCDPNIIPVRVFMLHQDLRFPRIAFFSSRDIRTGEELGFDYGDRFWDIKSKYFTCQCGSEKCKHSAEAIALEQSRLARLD
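AlphaScreen detection with an anti-monomethyl H3K9 antibody quantified product after a 2 h room-temperature reaction containing 500 nM biotinylated H3K9 peptide, 20 µM SAM and 20 nM enzyme, which had been preincubated 15 min with compound.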
An asterisk follows results filed as active; ? = inconclusive; / = not tested or not shown; [ ] = another dose, or the depositor's remark. Unless noted, calls follow the shape of the dose curve; as a rule, active = well fitted inhibition curve with a large enough effect; inconclusive = small, poorly fitted or top-dose-only effect; inactive = no such curve, though single readings can be large or run the other way.

SMILES | BAZ2B block | Six1-Eya2 inh | JMJD2A Tudor inh | CtBP-E1A blk | HP1b chromo inh | G9a inh
Cc1cc(C)c(C)c(OCCOCCNCc2ccccc2)c1 | ? | 2 | 79µM* | 1 | -17% | ?
Cc1noc(C)c1COc1ccccc1C(=O)Nc1cccc(S(=O)(=O)N(C)C)c1 | 6% | 3 | -17% | -14 | 9% | -38%
COc1cc(C)ccc1OCCOCCOc1ccc(C)cc1[N+](=O)[O-] | -10% | -1 | -13% | 6 | 22% | 11%[59 µM]
C/C(=N\Nc1ccc(F)cc1F)c1ccc(F)cc1 | -1% | / | / | / | / | 10%[0.501 µM]
COc1cc(OC)c(OC)cc1/C=N/NC(=O)c1cccc(S(=O)(=O)N2CCOCC2)c1 | -27% | -6 | -25% | -9 | 16% | ?
COc1ccc(CCN(C)C(=O)Cc2ccc(-c3ccccc3)cc2)cc1OC | -17% | 10 | -24% | -7 | -9% | -2%[59 µM]
c1ccc(-c2cnnc(-c3ccccn3)n2)cc1 | / | -88* | 11µM* | -76* | 34% | /
Cc1ccc(-c2csc3ncn(CC#N)c(=O)c23)cc1 | 9% | -4 | -26% | -3 | 35% | /
O=C(CSc1nnc(CNC(=O)c2cccc(F)c2)n1-c1ccccc1)Nc1ccccc1F | -18% | / | -13% | / | 23% | -24%[59 µM]
OCCNCc1cccc(-c2ccccc2)c1O | / | 8 | -10% | 2 | 19% | /
CC(C)(C)c1ccc(OCCCN2CCCC2)cc1 | ? | 14 | 22µM* | / | ? | 0%
O=C(CSc1nnc(NC(=O)C2CC(=O)N(c3ccc(F)cc3)C2)s1)NCC1CCCO1 (centres undefined) | -6% | -1 | -16% | 8 | 26% | 45µM*
O=C(NC1CC1)C1CCN(S(=O)(=O)c2ccc(Cl)cc2)CC1 | 5% | -2 | -5% | -3 | 35% | -4%
Cc1ccc(N2CCN(C(=O)c3cc4cc5ccc(C)cc5nc4s3)CC2C)cc1 (centres undefined) | -19% | / | -8% | / | 28% | 4%[59 µM]
O=C(NCc1ccc2c(c1)OCO2)C(=O)NCC1CCCO1 (centres undefined) | 0% | 14 | -5% | 2 | 39% | 17%[59 µM]
Cc1ccc2c(CSc3nnc(C4CC4)n3N)cc(=O)oc2c1 | 21% | -2 | -15% | 12 | 34% | 50µM*
COc1cc(C2c3c(-c4cc(C)cc(C)c4O)n[nH]c3C(=O)N2CCCO)cc(OC)c1OC (centres undefined) | -3% | -3 | -26% | -1 | 37% | ?
O=c1[nH]c(-c2ccccn2)nc2sc(-c3ccccc3)cc12 | 45µM* | ? | ? | 0 | 47% | 8.9µM*
CCOc1ccc(Cc2n[nH]c(=S)n2N)cc1 | -31% | 3 | 8.9µM* | 2 | ? | ?
O=C(NC(=S)N1CCc2ccccc21)C1CCC1 | -24% | -11 | -2% | 6 | 17% | ?
O=C(O)c1ccc(CSc2nc3ccc(NC(=O)c4ccccc4C(=O)O)cc3s2)cc1 | ? | -14 | -33% | -2 | 73% | 45µM*
COc1ccc(Cl)cc1S(=O)(=O)N1CCN(CC(=O)Nc2ccccc2C(F)(F)F)CC1 | -2% | / | -13% | / | 46% | -5%[59 µM]
CCCCn1c(SCc2c(C)noc2C)nc2cc(S(N)(=O)=O)ccc21 | 0% | -4 | -6% | 4 | 34% | 50µM*
Cc1cccc(Cn2cc(S(=O)(=O)c3cccc(Cl)c3)c(=O)c3cc(F)c(N4CCOCC4)cc32)c1 | 4% | / | -5% | / | 36% | 6%[59 µM]
NC(c1ccccc1)c1csc(Nc2ccc(C(=O)NCCCO)cn2)n1 (centres undefined) | / | -83* | / | -85* | / | /
SMILES | BAZ2B block | Six1-Eya2 inh | JMJD2A Tudor inh | CtBP-E1A blk | HP1b chromo inh | G9a inh
O=C(/C=C/c1ccc(-c2ccccc2[N+](=O)[O-])o1)c1ccco1 | 40µM* | -9 | 18µM* | -2 | 40µM* | 14µM*
CCOC(=O)N1CCC(N2C(=O)c3ccccc3C2Nc2cccnc2)CC1 (centres undefined) | 2% | -2 | -9% | 2 | 38% | ?
COc1ccc(CCc2c[nH]c(=O)c3cncnc23)cc1OC | / | / | -31% | / | 1% | /
COc1ccc2c(c1)-c1nc(NC(=O)c3cc(OC)c(OC)c(OC)c3)sc1CC2 | -20% | / | -32% | / | 27% | ?
O=C(c1ccccc1)N1CCCC(C(=O)N2CCN(c3ccccc3)CC2)C1 (centres undefined) | -3% | -3 | 50µM* | 1 | -3% | ?
O=C1NCCN1Cc1ccccc1F | -37% | 7 | -4% | 2 | 12% | 45µM*
O=S1(=O)N=C(Oc2ccccc2F)c2ccccc21 | / | / | 79µM* | / | / | /
COc1ccccc1OC1=NS(=O)(=O)c2ccccc21 | ? | 12 | -3%[11.4 µM] | 4 | 57% | 45µM*
CC(C)(C)c1ccc(-c2nc(SCC(=O)Nc3ccc(Cl)cc3)[nH]c(=O)c2C#N)cc1 | 79µM* | / | -32% | / | 24% | -16%[59 µM]
Cc1ccc2c(CC(=O)N(Cc3ccc(N(C)C)cc3)Cc3ccco3)coc2c1C | 8.9µM* | / | 13µM* | / | ? | 8.9µM*
Cc1ccc(-c2nnn(CC(=O)N(Cc3cccs3)C(C(=O)NC(C)(C)C)c3ccco3)n2)o1 (centres undefined) | -12% | 0 | -20% | -7 | 24% | 18µM*
COc1ccc(-c2ccc(NS(=O)(=O)c3ccc(NC(C)=O)cc3)cc2)nn1 | 0% | / | -21% | / | 8%[57 µM] | -3%[59 µM]
Nc1c(C(=O)O)sc2nc3c(cc12)CCCC3 | -25% | 10 | -10% | / | 51% | 22µM*
COc1ccc(C2c3[nH]c4ccccc4c3C[C@H]3C(=O)N(C4CCN(Cc5ccccc5)CC4)CC(=O)N23)c(OC)c1 (some centres undefined) | -37% | -7 | 22µM* | / | -16% | ?
COC(=O)Nc1cc(C(=O)c2ccc(Cl)cc2Cl)c[nH]1 | ? | -10 | ? | / | -18% | 50µM*
C[C@H](N)c1nnc(SCC(N)=O)o1 | 56µM* | -11 | -19% | -19 | -17% | 13µM*
COc1ccc(NCC(=O)N/N=C/c2c(C)nn(Cc3ccccc3)c2Cl)cc1 | 45µM* | ? | ? | -24 | -28% | ?
COc1ccc(NC(=O)c2ccco2)cc1NC(=O)COc1ccc(Cl)c(C)c1 | 3% | / | -2% | / | 32% | 12%[59 µM]
CC1CCc2onc(C(=O)Nc3ccc(Cl)cc3)c2C1 (centres undefined) | 12%[57.1 µM] | / | -2% | / | 22% | -12%[59 µM]
COc1cc(C=C(c2nc3ccccc3s2)c2nc3ccccc3s2)ccc1O | 35µM* | -17 | 45µM* | -17 | ? | 3.5µM*

Screening data deposited in PubChem by National Center for Advancing Translational Sciences (NCATS).
